High-throughput results as filed in PubChem.
FMDV inh: foot and mouth disease virus antiviral activity. AID 1159524. FMDV antiviral cell-based qHTS. 1.2% of 410,000 active. Potency, µM (doses to about 57.9 µM), without a hit: at the highest dose activity change, negative = inhibition, usual class: inhibitors; calls by dose curve; tested in HEK293T cells; also: read-out not given here; potency is read from the fitted curve at half-maximal effect; % is scaled to controls: 0 for no effect and ±100 for the full control effect; nearly all actives have a fitted effect of over 45% in size
CHX counter: counter-screen hit for Shiga toxin inhibitors, cycloheximide | max response, % | cell reporter, cycloheximide protein synthesis inhibition counterscreen | 12% of 300,000 active; in the data active = max response mostly above about 13%, no sharp cut-off; inactive = mostly below about 14%; also: read at 38.3 µM for the half of the compounds with a filed dose; 0% is about no effect
Lassa entry inh: Lassa virus entry inhibition. AID 540256. Lassa virus pseudotype entry inhibition, cell reporter. Potency, µM (titrated, usually from 37.9 µM), without a hit: top-dose activity change, negative = inhibition, most hits filed as inhibitors. 1.2% of 300,000 active; calls by dose curve; tested in HEK293 cells; also: potency is read from the fitted curve at half-maximal effect; % is scaled to controls: 0 for no effect and ±100 for the full control effect; nearly all actives have a fitted effect of over 50% in size
HCV inh: HCV inhibition. Huh7.5.1 HCVcc-Cre infection, luciferase reporter, 44 h. Potency, µM (doses to about 41.8 µM), for inactives: top-dose activity change, negative = inhibition, actives largely listed as inhibitors. 3.4% of 340,000 active; active = well fitted inhibition curve with a large enough effect; inconclusive = small, poorly fitted or top-dose-only effect, or another doubt; inactive = no such curve, though single readings can be large or run the other way; also: potency is read from the fitted curve at half-maximal effect; % is scaled to controls: 0 for no effect and ±100 for the full control effect
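Antiviral activity was scored by luciferase reporter output from cells infected with HCVcc-Cre (~0.5 moi) in presence of compound, 44 h infection period, cells seeded 1,000/well 4 h prior.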
MARV entry inh: inhibitors of Marburg virus binding or cell entry. Potency, µM (doses to about 37.8 µM), without a hit: at the highest dose activity change, negative = inhibition, hits mostly inhibitors. Marburg virus pseudotyped entry inhibition, cell reporter. 1.8% of 300,000 active; calls by dose curve; tested in HEK293 cells; also: potency is read from the fitted curve at half-maximal effect; % is scaled to controls: 0 for no effect and ±100 for the full control effect
Shiga toxin inh: inhibitors of Shiga toxin in Vero cells; AID 2315; inhibition, % at 38.7 µM; 9.2% of 290,000 active; Vero cells, Shiga toxin protein synthesis inhibition reporter; in the data active = inhibition mostly above about 28%, no sharp cut-off; inactive = mostly below about 43%; also: 0% is about no effect
The depositor's hits bear a star; ? = inconclusive; · = no result shown; ! = not active in a repeat; [ ] = remark or other dose. The list is not random: actives were taken first. Their share in the collection is about 13%.

SMILES	FMDV inh	CHX counter	Lassa entry inh	HCV inh	MARV entry inh	Shiga toxin inh
COc1ccc(CCNC(=O)CCc2cc(OC)c(OC)c(OC)c2)cc1	-4.3%	-1.8	·	-9.1%	·	-3.4
S=C(Cc1ccccc1)N1CCOCC1	-15.0%	·	12.5%	26.6%	12.0%	·
NC(=O)C1CCN(c2nc(-c3cc4ccccc4o3)cs2)CC1	26.9%	·	·	·	·	·
N#Cc1cc2c(nc1SCC(=O)Nc1ccc(Cl)cc1)C1CCN2CC1	-15.9%	22.8*	-8.4%	2.82µM*	0.0%	74.4
COC(=O)c1ccc(COc2ccc(C=O)cc2OC)o1	37.1%	11.0	29.6%	6.3%	1.6%[46.1 µM]	4.1
O=C(Nc1ccc(OCC(=O)N2CCOCC2)cc1)c1cccc(Cl)c1	11.9%	20.3	-4.1%	23.1%	?	26.4*
COC(=O)c1ccccc1NC(=O)CCc1c(C)nc2cc(-c3ccc(Cl)cc3)nn2c1C	0.0%	·	-3.9%[46.1 µM]	·	-20.0%[46.1 µM]	·
COc1ccc2cc([C@H](C)C(=O)O)ccc2c1	-13.3%	-1.2	33.7%	?	-7.2%	12.7
Cc1csc(NC(=O)CSCc2c(C)noc2C)n1	7.3%	·	?	-15.7%	-1.5%[46.1 µM]	·
COc1ccc(CC2(CO)CCN(Cc3cccn3-c3ccccn3)CC2)cc1	-7.3%	-1.3	0.4%	-16.6%	?	-8.3
O=C(Nc1nc2ccccc2s1)c1ccc([N+](=O)[O-])o1	18.0%	33.4*	·	?	·	48.0*
Clc1cccc(Nc2nc(-c3ccncc3)cs2)c1	-10.8%	-0.5	?	10µM*	?	-5.5
CSc1nsc(SCC(=O)N2CCCCC2)n1	80.7%	52.8*	24.6%	2.0%	?	93.1*
O=C(/C=C/c1ccc(Br)o1)Nc1nccs1	58.9%	38.6*	1.6%	-12.6%	?	94.5*
CC(C)(C)S(=O)(=O)c1cnc(-c2ccc(Cl)cc2)nc1N	46.5%	22.2*	·	-27.7%	·	46.8*
COCCOc1ccc(C(F)(F)F)cc1NC(=O)c1ccccc1	8.3%	-4.5	?	-4.9%	16.8%	-9.4
CCc1ccc(Nc2nnc(-c3cc4cc(OC)ccc4oc3=O)s2)cc1	15.2%	·	-1.3%[46.1 µM]	·	·	·
COc1ccccc1C(=O)COC(=O)c1cnc(C)cn1	6.2%	·	-12.8%	4.9%	6.9%	·
COc1cccc(NC(=O)Cc2ccccc2)c1	51.8%	-3.3	·	-29.8%	5.4%	16.0
CCc1cc(C(=O)COc2ccc(F)cc2)c(O)cc1O	18.6%	19.6*	1.4%	-19.3%	?	40.3*
N#Cc1nc(COc2ccccc2F)oc1N1CCCCCC1	14.0%	23.6*	17.7%	?	?	28.1*
O=C(NNC(=O)c1cccc(S(=O)(=O)N2CCc3ccccc32)c1)c1ccccc1	0.0%	-1.1	?	5.01µM*	?	-18.2
O=C(c1cccc2cccc(O)c12)N1CCCCC1	61.7%	-6.2	7.6%	-12.8%	15.6%	-6.4
COc1ccc(C(=O)OCC(=O)NC2CC2)cc1S(=O)(=O)N1CCOCC1	-3.3%	5.8	18.6%	9.0%	11.6%[46.1 µM]	11.9
CCn1cc(/C=C(\NC(=O)c2ccc(OC)c(OC)c2)C(=O)NCCCO)c2ccccc21	-2.1%	-4.6	·	19.1%	·	38.6
SMILES	FMDV inh	CHX counter	Lassa entry inh	HCV inh	MARV entry inh	Shiga toxin inh
Cc1ccc(-c2noc(CSc3nnc(Cc4ccccc4)n3-c3ccc(Cl)cc3)n2)cc1	-21.6%	-1.7	1.64µM*	?	?	-9.5
CCOC(=O)c1ccc2nc(Nc3nc4ccc(F)cc4s3)sc2c1	?	150.2*	-13.4%	10.9%	?	146.7*
CCN1CCN(C(=O)c2cnn(-c3cccc(Cl)c3)c2C2CCN(C(=O)OC(C)(C)C)CC2)CC1	-13.2%	·	7.08µM*	·	·	·
O=[N+]([O-])c1ccc(-c2nc(=S)c3c(o2)CCCC3)cc1	-26.0%	12.4*	14.8%	19.5%	?	15.9
COc1cccc(C(=O)Nc2nnc(Cc3ccc(OC)c(OC)c3)s2)c1	2.1%	3.1	-2.9%[46.1 µM]	9.3%	13.8%[46.1 µM]	4.0
Cn1ncc2c(Nc3ccccc3Cl)nc(Nc3ccccc3Cl)nc21	-15.6%	-4.3	-22.2%[46.1 µM]	6.31µM*	?	-5.2
COC(=O)c1ccc(CN2C(=O)NC3(CCC(C)CC3)C2=O)cc1 (stereo unspecified)	-11.0%	53.3*	-0.7%	-21.0%	?	119.6*
COc1ccc(NC(=O)Cc2c(Sc3ccccc3)c3ccccc3n2C)cc1	2.0%	-1.1	3.4%	-0.2%	1.4%	-8.5
Nn1c(SCC(=O)Nc2nc3ccccc3s2)nncc1=O	-19.7%	23.3*	18.6%	-1.3%	0.7%	40.3
COc1cc(NC(=O)CSc2nnc(-c3ccncc3)n2C2CCCCC2)ccc1NC(=O)c1ccco1	·	-1.5	24.4%	?	-5.5%	-12.5
O=C(NCCc1ccncc1)Nc1ccccc1Cl	·	-0.9	-11.1%	21.2%	13.6%	-11.1
Cc1ccc(Nc2nnc(SCC(=O)Nc3ccccc3[N+](=O)[O-])s2)cc1	-12.3%	9.0	-9.8%	-0.8%	25.3%	13.4
CC1CCN(C(=O)COC(=O)c2n[nH]c3ccccc23)CC1	18.6%	41.0*	5.4%	21.1%	?	79.3*
O=c1oc2ccc3ccccc3c2cc1-c1nnc(Nc2ccccc2F)s1	-20.3%	·	15.8%[46.1 µM]	·	·	·
Cc1cccc(NC(=O)COc2ccc(Br)cc2/C=N/O)c1	0.0%	75.4*	?	35.5µM*	?	120.8*
COc1ccc(-c2cc3c(=O)n(CC(=O)NCc4ccc(F)cc4)ncn3n2)cc1	0.0%	10.8*	·	6.5%	·	16.0*
Cc1ccccc1OCCCn1c(CO)nc2ccccc21	1.7%	17.6*	-2.4%	3.4%	1.9%	71.5*
CN=c1scc(C)n1/N=C/c1cc(Br)c(O)c(OC)c1	30.6%	21.1*	?	?	?	56.1*
CCn1nc(C)c(CN2CCCCC2C(=O)Nc2ccc(Oc3cccnc3)cc2)c1C (stereo unspecified)	?	9.0	4.3%	11.2µM*	-28.5%	-2.6
CCOC(=O)c1[nH]c2ccccc2c1NC(=O)c1nonc1C	-20.4%	-3.1	17.7%	-11.5%	16.9%	-15.5
O=C(Nc1ccc2c(c1)OCCO2)c1cccc(Cl)c1Cl	0.0%	43.2*	·	-21.0%	·	93.0*
CC(Oc1ccc(Cl)cc1)C(=O)Nc1ccc(S(=O)(=O)N2CCOCC2)cc1 (stereo unspecified)	-13.5%	-8.0	2.6%	-2.6%	-0.7%[46.1 µM]	-3.5
COc1ccc(C(CNC(=O)c2oc3ccccc3c2C)N2CCCC2)cc1 (stereo unspecified)	-21.6%	·	?	?	?	·
CC(C)(C)n1cnc2cc(NCc3ccc(Br)cc3)ccc21	10.9%	46.9*	-20.5%[46.1 µM]	-8.0%	?	116.9*
Clc1ccc(-c2csc(Nc3cccnc3)n2)cc1	10.1%	12.4	-1.3%[46.1 µM]	?	?	34.1
